Laboratory results taken from PMC5540273 (PLoS ONE, 2017).

Columns and labels:
Details in all cases: concentration: 1 μM,replicates: in singlicate; n = 1
[1] = tested on: PLK2
[2] = tested on: PLK3
[3] = tested on: PLK4
[4] = tested on: PRKCD
[5] = tested on: PRKCE
[6] = tested on: PRKCH
[7] = tested on: PRKCI
[8] = tested on: PRKCQ
[9] = tested on: PRKD1
[10] = tested on: PRKD2
[11] = tested on: PRKD3
[12] = tested on: PRKG1
[13] = tested on: PRKG2
[14] = tested on: T1, PRKR
T1 construct: gene EIF2AK2

[15] = tested on: PRKX
[16] = tested on: PRP4
[17] = tested on: T2, PYK2
T2 construct: gene PTK2B

[18] = tested on: QSK
[19] = tested on: RAF1
[20] = tested on: RET
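Also: KINOMEscan kinase panel screen.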

For `Cl.c1ccc(Oc2ccc(Nc3ccnc4cc(-c5ccc(CN6CCNCC6)o5)ccc34)cc2)nc1` [GW567142], which “%Inh” value [1] is on record?
Its value is 0%.

What about the “%Inh” value [2] of the same compound?
Its value is 0%.

And the “%Inh” value [3]?
Its value is 16%.

What about the “%Inh” value [4] of the same compound?
Its value is 0%.

What about the “%Inh” value [5] of the same compound?
Its value is 0%.

What about the “%Inh” value [6] of the same compound?
The value was 0%.

What about the “%Inh” value [7] of the same compound?
The value was 20%.

And the “%Inh” value [8]?
The value was 0%.

What about the “%Inh” value [9] of the same compound?
The value was 24%.

And the “%Inh” value [10]?
Its value is 3%.

What about the “%Inh” value [11] of the same compound?
The value was 19%.

What about the “%Inh” value [12] of the same compound?
The value was 0%.

And the “%Inh” value [13]?
The value was 0%.

And the “%Inh” value [14]?
The value was 0%.

What about the “%Inh” value [15] of the same compound?
Its value is 20%.

What about the “%Inh” value [16] of the same compound?
Its value is 13%.

And the “%Inh” value [17]?
The value was 0%.

What about the “%Inh” value [18] of the same compound?
The value was 0%.

What about the “%Inh” value [19] of the same compound?
The value was 0%.

What about the “%Inh” value [20] of the same compound?
The value was 20%.

Which results are given for `CN1CCN(CCNc2nc3cc(Oc4ccc(NC(=O)Nc5cc(C(F)(F)F)ccc5F)cc4)ccc3[nH]2)CC1.Cl.Cl` [GW768504]?
%Inh [1]: 0%; %Inh [2]: 0%; %Inh [3]: 8%; %Inh [4]: 9%; %Inh [5]: 0%; %Inh [6]: 0%; %Inh [7]: 0%; %Inh [8]: 0%; %Inh [9]: 0%; %Inh [10]: 14%; %Inh [11]: 0%; %Inh [12]: 2%; %Inh [13]: 0%; %Inh [14]: 24%; %Inh [15]: 0%; %Inh [16]: 0%; %Inh [17]: 18%; %Inh [18]: 0%; %Inh [19]: 75%; %Inh [20]: 99.9%

With `COc1cc2c(Nc3ccc(NC(=O)c4ccccc4)cc3)ncnc2cc1OCCCN1CCOCC1` [GSK301329] as the compound, how does the “%Inh” value [1] read?
The value was 0%.

And the “%Inh” value [2]?
The value was 0%.

What about the “%Inh” value [3] of the same compound?
The value was 36%.

What about the “%Inh” value [4] of the same compound?
The value was 6%.

What about the “%Inh” value [5] of the same compound?
Its value is 0%.

What about the “%Inh” value [6] of the same compound?
The value was 0%.

And the “%Inh” value [7]?
The value was 0%.

And the “%Inh” value [8]?
The value was 9%.

And the “%Inh” value [9]?
The value was 0%.

What about the “%Inh” value [10] of the same compound?
Its value is 4%.

And the “%Inh” value [11]?
Its value is 0%.

What about the “%Inh” value [12] of the same compound?
The value was 0%.

And the “%Inh” value [13]?
The value was 21%.

And the “%Inh” value [14]?
The value was 0%.

And the “%Inh” value [15]?
Its value is 22%.

And the “%Inh” value [16]?
Its value is 0%.

And the “%Inh” value [17]?
Its value is 0%.

What about the “%Inh” value [18] of the same compound?
The value was 18%.

And the “%Inh” value [19]?
The value was 1%.

What about the “%Inh” value [20] of the same compound?
Its value is 79%.

How did the “%Inh” value [1] turn out when `COC(=O)Nc1nc2cc(Oc3ccc(NC(=O)Nc4cc(C(F)(F)F)ccc4Cl)cc3)ccc2[nH]1.Cl` [GW697465] was run?
The value was 0%.

And the “%Inh” value [2]?
The value was 0%.

And the “%Inh” value [3]?
The value was 0%.

And the “%Inh” value [4]?
The value was 0%.

What about the “%Inh” value [5] of the same compound?
The value was 11%.

And the “%Inh” value [6]?
The value was 7%.

What about the “%Inh” value [7] of the same compound?
Its value is 0%.

And the “%Inh” value [8]?
Its value is 6%.

And the “%Inh” value [9]?
The value was 0%.

And the “%Inh” value [10]?
The value was 1%.

And the “%Inh” value [11]?
Its value is 9%.

And the “%Inh” value [12]?
Its value is 2%.

What about the “%Inh” value [13] of the same compound?
Its value is 0%.

What about the “%Inh” value [14] of the same compound?
Its value is 0%.

What about the “%Inh” value [15] of the same compound?
Its value is 15%.

And the “%Inh” value [16]?
The value was 43%.

And the “%Inh” value [17]?
The value was 24%.

And the “%Inh” value [18]?
Its value is 9%.

And the “%Inh” value [19]?
The value was 89%.

And the “%Inh” value [20]?
Its value is 100%.

What does the source list for `CC(C)S(=O)(=O)N1CCN(Cc2ccc3c(c2)nc(NC(=O)c2ccsc2)n3C[C@H](O)c2ccccc2)CC1` [GW635815]?
%Inh [1]: 0%; %Inh [2]: 0%; %Inh [3]: 5%; %Inh [4]: 11%; %Inh [5]: 15%; %Inh [6]: 13%; %Inh [7]: 18%; %Inh [8]: 12%; %Inh [9]: 0%; %Inh [10]: 0%; %Inh [11]: 0%; %Inh [12]: 23%; %Inh [13]: 18%; %Inh [14]: 0%; %Inh [15]: 16%; %Inh [16]: 10%; %Inh [17]: 38%; %Inh [18]: 3%; %Inh [19]: 6%; %Inh [20]: 44%

What does the source list for `COC(=O)c1cccc(NC(=O)NC2CCN(c3ccnc(NCc4ccc(F)cc4)n3)CC2)c1` [GSK1379860]?
%Inh [1]: 0%; %Inh [2]: 0%; %Inh [3]: 0%; %Inh [4]: 0%; %Inh [5]: 0%; %Inh [6]: 32%; %Inh [7]: 28%; %Inh [8]: 26%; %Inh [9]: 12%; %Inh [10]: 2%; %Inh [11]: 25%; %Inh [12]: 0%; %Inh [13]: 0%; %Inh [14]: 0%; %Inh [15]: 9%; %Inh [16]: 30%; %Inh [17]: 9%; %Inh [18]: 9%; %Inh [19]: 15%; %Inh [20]: 9%

Which “%Inh” value [1] does the source give for `Cc1ccc2c(-c3ccnc(Nc4ccc(C(F)(F)F)cc4)n3)cnn2n1` [GW819776] here?
Its value is 15%.

What about the “%Inh” value [2] of the same compound?
Its value is 33%.

And the “%Inh” value [3]?
The value was 9%.

What about the “%Inh” value [4] of the same compound?
The value was 5%.

And the “%Inh” value [5]?
Its value is 0%.

And the “%Inh” value [6]?
The value was 0%.

And the “%Inh” value [7]?
The value was 22%.

What about the “%Inh” value [8] of the same compound?
The value was 0%.

And the “%Inh” value [9]?
Its value is 0%.

And the “%Inh” value [10]?
Its value is 0%.

And the “%Inh” value [11]?
The value was 0%.

What about the “%Inh” value [12] of the same compound?
The value was 8%.

What about the “%Inh” value [13] of the same compound?
Its value is 0%.

And the “%Inh” value [14]?
Its value is 0%.

What about the “%Inh” value [15] of the same compound?
Its value is 0%.

What about the “%Inh” value [16] of the same compound?
The value was 0%.

And the “%Inh” value [17]?
The value was 16%.

And the “%Inh” value [18]?
Its value is 14%.

What about the “%Inh” value [19] of the same compound?
The value was 15%.

What about the “%Inh” value [20] of the same compound?
Its value is 0%.

How did the “%Inh” value [1] turn out when `Cn1ccc2ncnc(Oc3ccc(NC(=O)Nc4cncc(C(F)(F)F)c4)c(Cl)c3)c21` was run?
Its value is 0%.

And the “%Inh” value [2]?
Its value is 0%.

And the “%Inh” value [3]?
The value was 0%.

What about the “%Inh” value [4] of the same compound?
Its value is 2%.

And the “%Inh” value [5]?
The value was 0%.

And the “%Inh” value [6]?
The value was 20%.

What about the “%Inh” value [7] of the same compound?
Its value is 0%.

And the “%Inh” value [8]?
The value was 23%.

And the “%Inh” value [9]?
Its value is 0%.

What about the “%Inh” value [10] of the same compound?
Its value is 0%.

And the “%Inh” value [11]?
Its value is 0%.

What about the “%Inh” value [12] of the same compound?
The value was 0%.

What about the “%Inh” value [13] of the same compound?
Its value is 0%.

And the “%Inh” value [14]?
Its value is 0%.

What about the “%Inh” value [15] of the same compound?
The value was 0%.

What about the “%Inh” value [16] of the same compound?
Its value is 6%.

And the “%Inh” value [17]?
The value was 2%.

What about the “%Inh” value [18] of the same compound?
Its value is 0%.

And the “%Inh” value [19]?
The value was 100%.

And the “%Inh” value [20]?
The value was 100%.

For `Cc1nnc(-c2ccc3occ(-c4ccc(S(C)=O)cc4)c3n2)o1` (centres unmarked), which “%Inh” value [1] is on record?
Its value is 0%.

And the “%Inh” value [2]?
Its value is 0%.

And the “%Inh” value [3]?
Its value is 0%.

What about the “%Inh” value [4] of the same compound?
Its value is 0%.

And the “%Inh” value [5]?
The value was 0%.

What about the “%Inh” value [6] of the same compound?
Its value is 4%.

What about the “%Inh” value [7] of the same compound?
Its value is 0%.

And the “%Inh” value [8]?
The value was 0%.

What about the “%Inh” value [9] of the same compound?
Its value is 22%.

What about the “%Inh” value [10] of the same compound?
The value was 0%.

What about the “%Inh” value [11] of the same compound?
The value was 0%.

And the “%Inh” value [12]?
The value was 0%.

And the “%Inh” value [13]?
Its value is 0%.

What about the “%Inh” value [14] of the same compound?
Its value is 56%.

And the “%Inh” value [15]?
Its value is 0%.

And the “%Inh” value [16]?
The value was 16%.

And the “%Inh” value [17]?
Its value is 2%.

What about the “%Inh” value [18] of the same compound?
Its value is 0%.

And the “%Inh” value [19]?
Its value is 14%.

And the “%Inh” value [20]?
The value was 0%.

`Nc1nccc(-c2ccc3c(N)n[nH]c3c2)n1` [GSK1034945] was tested. Which “%Inh” value [1] did it give?
The value was 0%.

What about the “%Inh” value [2] of the same compound?
Its value is 0%.

And the “%Inh” value [3]?
The value was 0%.

And the “%Inh” value [4]?
The value was 0%.

And the “%Inh” value [5]?
Its value is 0%.

And the “%Inh” value [6]?
Its value is 11%.

And the “%Inh” value [7]?
The value was 3%.

What about the “%Inh” value [8] of the same compound?
The value was 21%.

What about the “%Inh” value [9] of the same compound?
The value was 0%.

And the “%Inh” value [10]?
Its value is 0%.

And the “%Inh” value [11]?
The value was 4%.

And the “%Inh” value [12]?
Its value is 0%.

What about the “%Inh” value [13] of the same compound?
Its value is 68%.

What about the “%Inh” value [14] of the same compound?
Its value is 0%.

And the “%Inh” value [15]?
Its value is 68%.

And the “%Inh” value [16]?
Its value is 27%.

What about the “%Inh” value [17] of the same compound?
The value was 8%.

What about the “%Inh” value [18] of the same compound?
The value was 0%.

What about the “%Inh” value [19] of the same compound?
The value was 17%.

What about the “%Inh” value [20] of the same compound?
Its value is 9%.
